AMA1-RON2 inh = AMA1-RON2 (P. falciparum) interaction inhibition; AlphaScreen AMA1-biotinylated RON2 peptide binding; hit rate 0.2% among 360,000; Potency, µM (top dose mostly 58.2 µM), actives largely listed as inhibitors; also: nearly all actives have a fitted effect of over 45% in size
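AMA1 (3D7) with his tag at 25 nM final met compounds first, then biotinylated RON2 peptide at 25 nM; detection used donor plus acceptor beads, 10 µg/mL apiece, read by AlphaScreen after 30 min at room temperature.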
SARS PLP yeast = inhibitors of SARS-CoV papain-like protease in yeast. hit rate 0.19% among 330,000. Potency, µM (doses to about 32.9 µM), hits mostly activators. S. cerevisiae expressing SARS-CoV PLpro, growth rescue; calls by dose curve; also: nearly all actives have a fitted effect of over 55% in size
Pf growth 96h = P. falciparum growth inhibition at 96 hours | P. falciparum luciferase reporter growth, 96 h | Potency, µM (series often up to 28.7 µM), hits mostly inhibitors | hit rate 6.9% among 320,000
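P. falciparum expressing integrated firefly luciferase grown in erythrocytes (2% hematocrit, 0.05% parasitemia final) with compounds for 96 hours at 37 C, 5% CO2. Growth inhibition read as loss of luminescence after adding luciferase detection reagent.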
NS1 inh = influenza NS1 inhibition; AID 2326; hit rate 0.4% among 270,000; Potency, µM (series often up to 46.1 µM); calls by dose curve; also: actives are rising curves; nearly all actives have a fitted effect of over 50% in size
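S. cerevisiae expressing influenza A NS1, grown in glucose, washed, then diluted 1:100 into pH 6.0 -URA galactose medium with 23 nl compound. Growth recovery read as OD600; NS1-free strain serves as control.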
HCV inhibitor = HCV inhibition; Huh7.5.1 HCVcc-Cre infection, luciferase reporter, 44 h; Potency, µM (highest dose often 41.8 µM), hits mostly inhibitors; hit rate 3.4% among 340,000
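Compounds are dispensed onto cells plated 4 h earlier at 1,000 per well, with HCVcc-Cre virus (about 0.5 moi) added next. Following 44 h of culture, luminescent signal is measured for 15 sec after 15 min with substrate at room temperature.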
Pf growth 48h = inhibits P. falciparum growth in the first generation, 48 h; P. falciparum luciferase growth in erythrocytes, 48 h; Potency, µM (doses to about 28.7 µM), most hits filed as inhibitors; hit rate 5.9% among 310,000
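Parasite viability was followed by luminescence of a genomically integrated firefly luciferase. Cultures held 0.1% parasitemia at 2% hematocrit (final), incubated under 5% CO2 at 37 C.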
Each line names hits and unclear results; the compound was inactive in the other large screens. In the library only some 12% were active in any assay of this set; here they are far more common. Unless noted, calls follow the shape of the dose curve; as a rule, active = well fitted curve in the direction sought with a large enough effect; inconclusive = small, poorly fitted or top-dose-only effect, or another doubt; inactive = no such curve, though single readings can be large; an effect the other way counts as inactive or inconclusive.

CCC(C)(C)c1ccc(OCCCC[n+]2ccccc2)c(C(C)(C)CC)c1	HCV inhibitor inconclusive, Pf growth 48h 2.1µM (no result: NS1 inh)
COc1ccc(-c2nnc3ccc(SCC(=O)Nc4nc5ccc(C)cc5s4)nn23)cc1OC	Pf growth 96h inconclusive, Pf growth 48h 13.1µM
O=C1C(N2CCOCC2)=C(n2nnc3ccccc32)C(=O)c2ccccc21	AMA1-RON2 inh inconclusive, Pf growth 96h 2.3µM, HCV inhibitor 7.1µM (no result: Pf growth 48h)
CN(C1CCCCC1)S(=O)(=O)c1ccc(S(=O)(=O)N(CC(=O)Nc2ccccc2)C2CC2)cc1	Pf growth 96h inconclusive
CCNC(=O)NC(=O)C(C)OC(=O)c1c(C)nn(Cc2ccccc2Cl)c1Cl (stereo unspecified)	Pf growth 96h 11.7µM, HCV inhibitor inconclusive, Pf growth 48h inconclusive
COCCCNCCCCOc1ccc(OCc2ccccc2)cc1	HCV inhibitor 11µM, Pf growth 48h inconclusive
CCOC(=O)N=S(N)(=O)c1ccc(Cl)cc1 (stereo unspecified)	Pf growth 96h inconclusive
CCOC(=O)c1ccc(Oc2coc3cc(O)ccc3c2=O)cc1	Pf growth 96h 2.9µM
CN(CC(=O)Nc1cccc(S(=O)(=O)N2CCCCC2)c1)Cc1ccc(F)cc1	Pf growth 96h 9.3µM, HCV inhibitor inconclusive, Pf growth 48h 13µM (no result: NS1 inh)
Cc1cc2c(SCC(=O)NC3CCCC3)ncnc2s1	none
CC1CC(C)CN(C(=O)C2CCN(S(=O)(=O)c3cccc4cccnc34)CC2)C1 (stereo unspecified)	Pf growth 96h inconclusive
CCNC(=O)NC(=O)C(C)OC(=O)c1c(C)nn(Cc2ccccc2)c1Cl (stereo unspecified)	Pf growth 96h inconclusive, Pf growth 48h 13.1µM
COc1cc(C(=O)Nc2ccc3c(c2)CCCN3C(=O)c2ccco2)c([N+](=O)[O-])cc1OC	Pf growth 96h inconclusive, HCV inhibitor inconclusive, Pf growth 48h inconclusive (no result: NS1 inh)
O=C(N/N=C/c1sc(N2CCOCC2)nc1-c1ccccc1)c1cccc(S(=O)(=O)N2CCOCC2)c1	Pf growth 96h 2.1µM, HCV inhibitor inconclusive, Pf growth 48h 1.9µM
C#CCOCCOCCOCCNc1nc(N2CCN(C(=O)Cn3cc(CCCCN)nn3)CC2)nc(N2CCN(C(=O)[C@H](C)n3cc(CCCN=C(N)N)nn3)CC2)n1	Pf growth 96h 0.12µM (no result: AMA1-RON2 inh)
C=CCNCCCCOc1ccc(OCc2ccccc2)cc1	HCV inhibitor inconclusive
COc1ccccc1N1CCN(Cc2ccco2)CC1	AMA1-RON2 inh inconclusive, Pf growth 48h 2.33µM
C=CCOc1ccc(C2C(C#N)=C(N)N(Nc3ccccc3)C3=C2C(=O)CC(C)(C)C3)cc1OC (stereo unspecified)	Pf growth 96h 8.28µM, HCV inhibitor inconclusive, Pf growth 48h 8.28µM
CCOc1ccccc1CN1CCNC(=O)C1CC(=O)NCCCn1cccn1 (stereo unspecified)	Pf growth 96h 12µM
CCC(C(=O)Nc1cc(C(=O)Nc2cc(C)ccn2)ccc1Cl)c1ccccc1 (stereo unspecified)	Pf growth 96h 8.3µM, Pf growth 48h 8.3µM
Nc1ccccc1-[n+]1c(-c2ccccc2)cc(-c2ccccc2)cc1-c1ccccc1	Pf growth 96h 2.1µM, Pf growth 48h 4.7µM
CN1CC(=O)NC1=NC(=O)c1ccc(Cl)c(S(=O)(=O)N2CCCCCC2)c1	Pf growth 96h 8.3µM, NS1 inh inconclusive, Pf growth 48h inconclusive
COc1ccc(C)cc1COC(=O)c1[nH]c(C)c(C(C)=O)c1C	Pf growth 96h 11.7µM, HCV inhibitor inconclusive, Pf growth 48h inconclusive
CC(=O)c1c(C)[nH]c(C(=O)OCCOc2ccccc2)c1C	HCV inhibitor 8.91µM (no result: NS1 inh)
Cc1nc(-c2cccnc2)sc1C(=O)N/N=C/c1ccccc1Cl	none
O=C(NCc1cccnc1)NC1(C(F)(F)F)Oc2ccc(Cl)cc2O1 (stereo unspecified)	Pf growth 96h inconclusive, HCV inhibitor 10µM, Pf growth 48h inconclusive
CN(C(=O)C1CCCO1)C1CCS(=O)(=O)C1 (stereo unspecified)	none (no result: NS1 inh)
O=C(N/N=C/c1sc(N2CCOCC2)nc1-c1ccccc1)c1ccccc1O	Pf growth 96h 1.9µM, NS1 inh inconclusive, HCV inhibitor inconclusive, Pf growth 48h 5.2µM
CCOC(=O)N1CCN(C(C)C(=O)c2c[nH]c3ccccc23)CC1 (stereo unspecified)	Pf growth 96h inconclusive (no result: Pf growth 48h)
COC(CNC(=O)CCc1c(C)nc2c(c(C)nn2-c2ccc(C)cc2)c1C)OC	HCV inhibitor inconclusive, Pf growth 48h 2.6µM
O=C([O-])c1ccccc1-[n+]1c(-c2ccccc2)cc(-c2ccccc2)cc1-c1ccccc1	Pf growth 96h 4.7µM, Pf growth 48h 12µM (no result: NS1 inh)
CCCn1c(SCC(=O)N2CCCCC2)nnc1C(C)C	none
c1ccc(-c2nc3ccccc3c3nc4ccccc4n23)cc1	none
O=C(CC1C(=O)NCCN1Cc1ccccc1F)NC1CCCCCC1 (stereo unspecified)	Pf growth 96h inconclusive (no result: AMA1-RON2 inh, HCV inhibitor)
COc1ccc(NC(=O)C2CCN(S(=O)(=O)c3c(C)noc3/C=C/N(C)C)CC2)cc1	NS1 inh inconclusive, Pf growth 48h inconclusive
Nc1ccc(S(=O)(=O)NCCS(=O)(=O)O)cc1	none (no result: AMA1-RON2 inh, SARS PLP yeast, Pf growth 96h, HCV inhibitor, Pf growth 48h)
C=CCN1C(=O)C2(OCCCO2)c2cc(Cl)ccc21	Pf growth 96h inconclusive
Cn1cnc(S(=O)(=O)Nc2ccccc2C(=O)NCC2CC2)c1	Pf growth 48h 4.65µM
CC1CCC2[C@@H](C)C(=O)OC3O[C@]4(C)CCC1C32OO4 (stereo partly specified)	none (no result: SARS PLP yeast, Pf growth 96h, NS1 inh, Pf growth 48h)
CSCCC(NC(=O)COc1ccccc1)C(=O)N(C)Cc1ccc(SC)cc1 (stereo unspecified)	Pf growth 96h inconclusive, HCV inhibitor inconclusive, Pf growth 48h inconclusive (no result: NS1 inh)
Cc1nc2cc(N3CCCCC3)c(NC(=O)c3ccncc3)cc2c(=O)n1Cc1ccc(Cl)cc1	Pf growth 96h inconclusive (no result: AMA1-RON2 inh, HCV inhibitor, Pf growth 48h)
CCOc1ccc(OCC)c(NS(=O)(=O)c2cn(C)cn2)c1	Pf growth 96h inconclusive
CCC(C)(C)C1CCc2[nH]nc(C(=O)NCc3ccc(Cl)cc3)c2C1 (stereo unspecified)	Pf growth 96h inconclusive, Pf growth 48h inconclusive (no result: NS1 inh)
CCC1CN(C(=O)NCc2cccc(OC)c2)c2cc(Cl)ccc2O1 (stereo unspecified)	HCV inhibitor 5.6µM, Pf growth 48h inconclusive
CCN(CC)CCNC(=O)CCc1c(C)nc2c(c(C)nn2-c2ccc(C)c(C)c2)c1C	HCV inhibitor 7.1µM, Pf growth 48h 13µM
Cc1ccc(CNc2ccc([N+](=O)[O-])cc2C(N)=O)cc1	HCV inhibitor inconclusive (no result: NS1 inh)

Screens deposited in PubChem BioAssay by National Center for Advancing Translational Sciences (NCATS).
